# An excerpt weighted towards active compounds, which were near 12% of everything screened.
# VP16 counter – inhibits Gal4-VP16 luciferase reporter, ROR gamma counter-screen; Drosophila S2 Gal4-VP16 UAS-luciferase, luminescence, 20 h; Potency, µM (titrated, usually from 53.6 µM), for the others: at the top dose activity, negative = inhibition, actives largely listed as inhibitors; 310,000 compounds, 3.5% hits;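 further: Gal4-VP16 expression switched on by copper sulfate through the metallothionein promoter; nearly all actives have a fitted effect of over 50% in size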
# ALDH1A1 inh – blocks purified human ALDH1A1 activity; Potency, µM (doses to about 75.3 µM), for the others: at the top dose activity, negative = inhibition, actives largely listed as inhibitors; Purified ALDH1A1, NADH fluorescence, propionaldehyde substrate; AID 1030; 220,000 compounds, 7.3% hits; active means well fitted inhibition curve with a large enough effect, not every such curve was filed as active; inconclusive means small, poorly fitted or top-dose-only effect, or another doubt; inactive means no such curve, though single readings can be large or run the other way;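 further: plate controls were no enzyme wells and a reference inhibitor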
# Target sequence (P00352 whole entry, looked up): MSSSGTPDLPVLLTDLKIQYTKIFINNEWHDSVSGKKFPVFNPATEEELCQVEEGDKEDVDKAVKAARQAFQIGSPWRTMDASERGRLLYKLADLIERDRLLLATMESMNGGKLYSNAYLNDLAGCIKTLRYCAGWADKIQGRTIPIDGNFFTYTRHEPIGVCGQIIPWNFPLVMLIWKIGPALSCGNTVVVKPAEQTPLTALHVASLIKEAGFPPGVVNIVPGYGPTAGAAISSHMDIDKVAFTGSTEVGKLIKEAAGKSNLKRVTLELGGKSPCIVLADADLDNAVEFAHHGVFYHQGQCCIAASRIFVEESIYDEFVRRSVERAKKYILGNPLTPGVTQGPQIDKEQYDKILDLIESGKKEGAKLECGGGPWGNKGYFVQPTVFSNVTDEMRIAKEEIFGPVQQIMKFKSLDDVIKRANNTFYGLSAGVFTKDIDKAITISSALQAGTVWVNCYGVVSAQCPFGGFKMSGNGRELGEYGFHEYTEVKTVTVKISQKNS
# Sfp PPTase inh – inhibitors of Bacillus subtilis Sfp phosphopantetheinyl transferase | Q9F4F7 | Biochemical Sfp PPTase activity, qHTS | Potency, µM, for inactives: largest response in the series, negative = inhibition, actives largely listed as inhibitors | 310,000 compounds, 3.5% hits | AID 1490;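 further: the enzyme is Sfp with the accession as filed and its product quenches rhodamine fluorescence; 0% = enzyme reaction without inhibitor and -100% = no enzyme wells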
#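 Compounds were incubated with enzyme (final 15 nM) for 15 min at room temperature before substrate addition started the reaction. Fluorescence at 525 nm excitation, 598 nm emission was recorded immediately and after 30 minutes.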
# RORg inh – ROR gamma (mouse) transcription inhibition; 310,000 compounds, 5.4% hits; Potency, µM (highest dose often 53.6 µM), inactives show top-dose activity change, negative = inhibition, actives largely listed as inhibitors; Drosophila S2 Gal4-RORgamma UAS-luciferase reporter, 20 h; P51450; further: nearly all actives have a fitted effect of over 60% in size
#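 Drosophila Schneider cells stably carrying a metallothionein-driven Gal4 DBD–ROR gamma fusion and a UAS-Photinus luciferase reporter were exposed to compound for 1 hr, then induced with copper sulfate (700 uM final) for 20 hr at ambient temperature before luminescence reading.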
# PLK1 PBD inh – blocks phosphopeptide binding to human PLK1 polo-box domain; Plk1 PBD binding of FITC phosphopeptide, fluorescence polarization; Potency, µM, for the others: max response, negative = inhibition, usual class: inhibitors; 360,000 compounds, 2.8% hits; further: series mostly up to about 57 µM; nearly all actives have a fitted effect of over 65% in size
# * marks the source's active call; other numbers are inactive results; ? = inconclusive; · = no result given; [ ] = another dose, or the depositor's remark. Unless noted, the call rests on the fitted dose curve; in most records, active means well fitted curve in the direction sought with a large enough effect; inconclusive means small, poorly fitted or top-dose-only effect, or another doubt; inactive means no such curve, though single readings can be large; an effect the other way counts as inactive or inconclusive. Unless noted, on the % scale 0 is the no-effect control and ±100 the full control effect; potency means the concentration at half of the fitted maximal effect.
SMILES,VP16 counter,ALDH1A1 inh,Sfp PPTase inh,RORg inh,PLK1 PBD inh
CCn1nc(NS(=O)(=O)c2ccc(NC(C)=O)cc2)c2cc3ccc(C)cc3nc21,10%,·,9%,12%,?
CC1=CC(C)(C)n2c(O)c(N=NC(N)=S)c3cc(C)cc1c32,1.8µM*,11%,1%,0.79µM*,-4%
C=CCN=C1SC(CC)C(=O)N1S(=O)(=O)c1ccc(C)cc1 (stereo not drawn),7%,6.3µM*,-19%,-41%,?
C#C[C@]1(OC(C)=O)CCC2C3CCC4=CC(=O)CCC4C3CC[C@]21C (stereo partly drawn),?,-10%,-64%,?,·
COc1ccc(/C=C2\SC(=NCc3ccccc3)NC2=O)cc1,-7%,-8%,8%,43%,-7%
Nc1nc(C(=O)N2CCOCC2)nn1S(=O)(=O)c1ccc(Cl)cc1,1%,18%,8%,-23%,27µM*
COc1ccc(CNC(=O)C2CCN(S(=O)(=O)c3ccc4c(c3)CC(C)N4C(=O)C3CC3)CC2)cc1 (stereo not drawn),-1%,·,5%,26%,-10%
Clc1ccc(-c2ccc(C=Nc3ccc(N4CCOCC4)cc3)o2)cc1,-6%,3.5µM*,18%,-18%,1%
CC(=O)Nc1cc(C)c(S(C)(=O)=O)c(C)c1,1%,1%,2%,2%,-7%
CC[C@H](C)[C@H](NC(=O)[C@H](Cc1ccc(O)cc1)NC(=O)[C@H](CCCNC(=N)N)NC(=O)[C@H](CCCNC(=N)N)NC(=O)[C@H](CC(C)C)NC(=O)[C@H](CCC(N)=O)NC(=O)[C@@H](NC(=O)[C@H](CCC(=O)O)NC(=O)[C@H](Cc1ccc(O)cc1)NC(=O)[C@H](CCC(N)=O)NC(=O)[C@H](C)NC(=O)[C@H](CCCNC(=N)N)NC(=O)[C@H](CCC(N)=O)NC(=O)[C@H](CCC(=O)O)NC(=O)[C@H](Cc1cnc[nH]1)NC(=O)[C@@H](NC(=O)[C@H](C)NC(=O)[C@H](Cc1ccc(O)cc1)NC(=O)[C@H](CC(=O)O)NC(=O)CNC(=O)[C@@H]1CCCN1C(=O)[C@H](Cc1ccc(O)cc1)NC(=O)[C@H](CCSC)NC(=O)[C@@H]1CCCN1C(=O)[C@H](CCC(=O)O)NC(=O)[C@H](CC(C)C)NC(=O)[C@@H]1CCCN1C(=O)[C@H](C)N)[C@@H](C)O)[C@@H](C)O)C(=O)N[C@@H](CC(N)=O)C(=O)N[C@H](C(=O)N[C@@H](CC(C)C)C(=O)N[C@H](C(=O)N[C@@H](CCCNC(=N)N)C(=O)N1CCC[C@H]1C(=O)N[C@@H](CCCNC(=N)N)C(=O)N[C@@H](Cc1ccc(O)cc1)C(N)=O)[C@@H](C)O)[C@@H](C)O,6%,·,9%,6%,·
COC(=O)c1cccc(-n2nnnc2SCC(=O)Nc2cc(C)on2)c1,3%,11µM*,-12%,13%,-13%
COc1ccc(NC(=O)CC2C(=O)N(c3cccc(OC)c3)C(=O)N2Cc2ccco2)cc1 (stereo not drawn),-10%,16µM*,8%,29%,-17%
COc1ccc(/C=C/C(=O)NCC2COc3ccccc3O2)cc1OC (stereo not drawn),1%,?,-18%,21%,-7%
CCn1c(C)nc2cc(C(=O)N3N=C(CCOC)CC3(O)C(F)(F)F)ccc21 (stereo not drawn),35µM*,·,6%,?,5%
CC(=C\c1ccccc1)/C=C1/SC(=O)N(CCCC(=O)Nc2ccc(C(=O)O)cc2)C1=O,-4%,-13%,17%,?,-13%
CC(C)Cn1c(=S)[nH]c2cc(Cl)ccc21,?,8.9µM*,-30%,1.6µM*,24µM*
CC(OC(=O)Cn1[nH]c(=O)c2ccccc2c1=O)C(=O)c1ccccc1 (stereo not drawn),7%,·,11%,10%,-18%
C(=C\c1ccco1)/c1ccc2ccccc2n1,4%,·,50µM*,12%,-15%
COc1ccc(NS(=O)(=O)c2ccc(C(=O)N(C)Cc3cccs3)cc2)cc1,·,·,·,·,7%
O=C(N/N=C\c1cn[nH]c1-c1ccccc1)c1ccc([N+](=O)[O-])cc1,-4%,-9%,-15%,11µM*,-5%
COC(=O)c1cc(OC)c(OC)cc1NC(=O)CSc1nnnn1Cc1ccccc1,-6%,13µM*,-6%,8%,-8%
O=S(=O)(CCc1ccccc1)c1nc2ccccc2s1,-9%,-5%,-19%,-32%,·
COCC(=O)OCC(=O)c1cc(C)n(-c2ccc(Br)cc2)c1C,-1%,4%,3%,6%,17µM*
COc1cccc(-c2cc(C(=O)N3CCCCCC3)no2)c1,?,?,-19%,?,-9%
O=c1c(O)cc(C2Oc3cc(O)cc(O)c3CC2O)cc2c(C3Oc4cc(O)cc(O)c4CC3O)cc(O)c(O)c12 (stereo not drawn),-27%,-15%,7.1µM*,-7%,·
SMILES,VP16 counter,ALDH1A1 inh,Sfp PPTase inh,RORg inh,PLK1 PBD inh
CN(C)S(=O)(=O)c1cccc(NC(=O)c2ccc(-n3cncn3)c([N+](=O)[O-])c2)c1,·,·,·,·,0%
CCC(=O)O,4%,2%,25%,4%,·
O=S(=O)(/N=C/c1c(O)ccc2ccccc12)c1cccs1,-19%,11µM*,-26%,?,·
CCCCNC(=O)c1nc(C2CCN(S(=O)(=O)c3ccc(S(C)(=O)=O)cc3)CC2)oc1-c1ccccc1,·,·,·,·,-24%
CCOc1ccccc1N1CCN(CC(=O)N(C)CC(=O)Nc2ccccc2CC)CC1,·,·,·,·,-2%
COc1ccccc1-c1ccc2ncnc(NCCN3CCOCC3)c2c1,0%,-1%,10%,37%,·
CCOC(=O)C1=CC[C@@H](c2cc(OC)c(OC)c(OC)c2)N(S(=O)(=O)c2ccc(C)cc2)[C@H]1C(=O)OCC,·,·,·,·,-3%
FC(F)(F)c1ccccc1NC(=S)N/N=C1\CC2CC=CC12 (stereo not drawn),14µM*,7.9µM*,-29%,0.5µM*,?
Cc1ccc(S(=O)(=O)/N=C(\CCl)N2CCOCC2)cc1,-28%,28µM*,9%,-39%,-27%
COc1ccc(Nc2c(-c3ccco3)nc3ccc(C)cn23)cc1,-9%[10 µM],?,9%,18µM*,1%
Cc1cccc(N2CCN(C(=O)c3[nH]c(C(F)(F)F)nc3-c3ccccc3)CC2)c1C,·,·,·,·,-3%
Cc1ccc(NC(=O)CSc2nnc(Cc3cccn3C)n2-c2ccc(F)cc2)cc1,5%,?,-9%,?,2%
CC1CCC/C(=C\Nc2ccc(C(=O)O)c(O)c2)C1=O (stereo not drawn),3%,·,50µM*,23%,-14%
CC(C)(C)CC(C)(C)NC(=O)/C=C/C(=O)O,3%,·,13%,-19%,0%
CSC(=S)N/N=C(\C)c1ccccc1,4.5µM*,-14%,-23%,0.45µM*,-7%
COc1ccc(/C=C\C(=O)c2c(O)ccc3c(C)cc(=O)oc23)cc1OC,?,-7%,-2%,13µM*,-3%
OC(CNCc1ccncc1)c1ccccc1 (stereo not drawn),6%,·,15%,-27%,27µM*
CCOC(=O)c1cc(C#N)c(SCC(=O)Nc2ccc(C(C)=O)cc2)[nH]c1=O,2%,·,-2%,16%,-13%
CCc1nn(C(C)C(=O)NC(C)CCc2ccco2)c(=O)c2cc3occc3n12 (stereo not drawn),-25%,?,79µM*,?,-15%
CC[C@H](CO)Oc1cc(NCc2cccc(N)c2)c2ncn(C(C)C)c2c1,·,·,·,·,1%
C/C(=N/OC(=O)c1ccc(C)cc1)c1ccc(N2C(=O)C3CCCCC3C2=O)cc1 (stereo not drawn),-9%,4%,-8%,16%,30µM*
Cc1cc(C)c2cc(C#N)c(NCCNC(=O)c3cccnc3)nc2c1,·,·,·,·,-7%
COc1ccccc1-c1nnc(SCC(=O)Nc2ccc(S(N)(=O)=O)cc2)n1C,0%,?,-6%,1%,-9%
O=c1[nH]c2ccccc2nc1/C=C/c1ccc(Cl)cc1,-6%,-1%,10%,31%,3.4µM*
c1ccc(C(Cc2nc(-c3ccncc3)no2)c2ccccc2)cc1,10µM*,-14%,-12%,?,-3%
O=C(CCCc1ccccn1)c1ccccc1,·,3%[13.5 µM],·,·,-3%
